The list is a sample of the results.
aSyn UTR act – Activators via SNCA 5'UTR binding, MLPCN. alpha-synuclein 5'UTR reporter, activators screen. activity score, % (tested at 7.5 µM), hits read low. hit rate 7.1% among 300,000; in the data active means activity score below about -60%
* hit, by the source's call.

SMILES	aSyn UTR act
CN(C)C=NC(=O)c1cc(C(=O)c2ccc(C(C)(C)C)cc2)c[nH]1	-86.8*
Cc1ccccc1C(=O)N/N=C/c1cccc2ccccc12	-71.9*
COc1ccc2c(COC(=O)c3n[nH]c4ccccc34)cc(=O)oc2c1	-180.4*
Cc1ccc(OCCCCCCN2CCNCC2)cc1	-64.0*
COCCCNC(=O)COC(=O)c1ccc(-c2nc3ccccc3s2)s1	-68.0*
Cc1cc(-n2c(C)cc(C(=O)COc3ccccc3[N+](=O)[O-])c2C)no1	-67.5*
COc1cccc(NC(=O)COc2ccc3c(c2)CCC3)c1	-65.2*
N#C/C(=C/c1ccc(N2CCCCC2)cc1)c1cccc(F)c1	-134.9*
O=C(Nc1ccc(OC(F)(F)F)cc1)Nc1cccnc1	-110.3*
COc1cc2ccccc2cc1C(=O)Nc1ccc(O)cc1	-137.8*
COc1ccc(-n2nc3cc(C)c(NC(=O)c4cccnc4)cc3n2)cc1	-82.5*
Cc1nnc(NC(=O)c2ccc3c(c2)OCO3)s1	-150.2*
Cc1ccc(CNC(=O)Nc2ccccc2)cc1	-186.9*
CCCOC(=O)c1sc2nc3c(cc2c1N)C(=O)CCC3	-152.2*
COc1ccccc1N1C(=O)S/C(=C\c2ccc(C)s2)C1=O	-135.4*
COc1ccccc1C1=NN(C(=S)Nc2ccccc2)C(c2ccco2)C1 (stereo not given)	-154.1*
CCc1ccc(/C=C2\SC(=S)N(CCCC(=O)Nc3ccccn3)C2=O)cc1	72.6
CCOC(=O)Cc1cnc(NC(=O)c2ccccc2)s1	-112.8*
O=C(Nc1ccc(-c2nc3ccccc3s2)c(OC(=O)c2ccccc2)c1)c1ccccc1	-175.0*
Cc1ccc(NC(=O)CSc2n[nH]c(-c3ccccn3)n2)cc1	58.5
COc1cc(NC2c3ccccc3C(=O)N2c2ccc(C)cn2)cc(OC)c1OC (stereo not given)	-76.9*
COCC(C)NC(=O)c1cc(-c2ccccc2OC)on1 (stereo not given)	-102.2*
COc1ccc(CC(=O)c2ccc(OC3OC(CO)C(O)C(O)C3O)cc2O)cc1 (stereo not given)	-68.7*
COc1ccccc1C(=O)Oc1ccccc1C(=O)Nc1ccccc1	-162.9*
CCOCCCNC(=O)C1CCN(Cc2ccc(OCc3ccccc3)c(OC)c2)CC1	-117.3*
SMILES	aSyn UTR act
CCOC(=O)N1N=C(c2ccccc2)CC1(O)C(F)(F)F (stereo not given)	-75.4*
CC(C)c1cc(CNC(=O)CCc2nnc(CCCc3ccccc3)o2)on1	-76.9*
O=C(Nc1ccccc1)c1ccc(NCC2CCCO2)c([N+](=O)[O-])c1 (stereo not given)	-125.2*
Cc1cc(-c2sccc2Br)nc(-n2cccc2)n1	-86.8*
Cc1ccc(C(=O)c2cc([N+](=O)[O-])ccc2N2CCOCC2)cc1	92.2
O=C(O)/C=C\C(=O)Nc1ccccc1C#Cc1ccccc1	-86.8*
Cn1c(=O)c(C(=O)Nc2ncccc2O)c(O)c2ccccc21	-146.7*
Cc1cc(CN(C)C(=O)c2cc(COc3ccc(C)c(C)c3)on2)on1	-158.9*
Cc1nc(NC(=O)c2cc3c(s2)CCCCC3)sc1C(=O)N(C)C	-175.3*
COc1ccc(-c2nnc(SCc3ccccc3F)o2)cc1	-162.6*
O=C(CCCCN1CCCCC1)c1ccc2c(c1)Cc1ccccc1-2	-64.6*
CSCc1ccc(C(=O)Nc2cccc(C)c2C)cc1	-81.9*
CC1CCc2c(nc3sc4c(c3c2N)CCCC4)C1 (stereo not given)	-125.1*
O=C(CCN1CCc2ccccc21)c1ccc2c(c1)OCCO2	-154.7*
Cc1cccc(NC(=O)Nc2ccc(F)cc2)n1	-90.6*
N#Cc1cc(C#N)c(N2CCN(c3ccccn3)CC2)nc1N	-203.7*
CC1CCCN(C(=S)Nc2ccc(Nc3ccccc3)cc2)C1 (stereo not given)	-123.2*
O=C(NC(=S)NCc1nc2ccccc2[nH]1)c1ccccc1F	-143.4*
CCOc1ccc2c(c1)OC(c1ccc(OC)cc1)(C(F)(F)F)NC2=O (stereo not given)	96.1
CSc1cccc(NC(=O)c2sc3nc4n(c(=O)c3c2C)CCC4)c1	-130.8*
Cc1cccc(-c2noc(CCc3ccccc3)n2)c1	-121.0*
Cc1cc(Nc2ccc(Cl)cc2)nc(N)n1	-110.7*
CC(C)(C)c1ccc(OCC(=O)N/N=C/c2cc(Br)ccc2OC(=O)c2ccco2)cc1	82.9
Cc1cc(OCc2cc(C(=O)N(C)Cc3ccccn3)no2)cc(C)c1Cl	-76.9*
Cc1ccc(C(=O)c2ccc(N3CCOCC3)c(F)c2)cc1	-109.0*
SMILES	aSyn UTR act
CCN(CC(=O)Nc1ccc2c(c1)OCCO2)C(=O)c1ccc(C(F)(F)F)cc1	-62.5*
CCCn1cnc2cc(NCc3cccs3)ccc21	-161.1*
COc1cccc(-c2nc3n(n2)C(c2ccc4c(c2)OCO4)C(C(N)=O)=C(C)N3)c1 (stereo not given)	-111.2*
O=C1/C(=C/c2cccnc2)CC/C1=C\c1cccnc1	-64.5*
O=C(c1cc(-c2ccco2)on1)N1CCCc2ccccc21	-68.8*
Cc1ccc(-c2csc(NC(=O)CSc3nc(C)cc(=O)[nH]3)n2)cc1	-114.7*
O=c1c2ccccc2nc2oc3ccccc3n12	-147.7*
CCOC(=O)N/N=C/c1cn(Cc2ccc(Cl)cc2)c2ccccc12	69.7
Cc1ccc(N=Nc2c(O)ccc3n[nH]nc23)cc1	-196.2*
O=C(NCCc1ccccc1)c1ccc2c(c1)OCCCO2	107.1
C=CCNC(=O)c1cc(-c2ccc(Br)cc2)on1	-101.1*
COc1cc(-c2ccc(=O)[nH]n2)ccc1OC(F)F	86.7
Cc1[nH]c2ccccc2c1/C=N/Nc1nc2ccccc2[nH]1	-228.4*
O=C(Nc1n[nH]c(=S)s1)c1ccc2ccccc2c1	-115.2*
O=C(Nc1nc2ccc([N+](=O)[O-])cc2s1)C1CCCO1 (stereo not given)	-153.0*
Cc1noc(C)c1C(=O)OCC(=O)c1cc(C)n(Cc2ccccc2Cl)c1C	-98.3*
COc1ccc(C(=O)Nc2ccc3ccccc3c2)cc1OC	-175.8*
CCOc1ccccc1NC(=O)c1cccc(NC(=O)c2ccco2)c1	-184.8*
CC1CCC(NC(=O)c2ccc3nc[nH]c3c2)CC1 (stereo not given)	-81.1*
Cc1ccc(C(=O)Nc2cccc(C(=O)O)c2)cc1	86.9
CCNc1oc(COc2cccc(C)c2)nc1C#N	-94.9*
C/C(=N\OCC(=O)NCC(F)(F)F)c1cc2ccccc2o1	-75.6*
COc1ccc(NC(=O)c2cc(C(C)C)on2)c(OC)c1	-244.5*
O=c1cc(-c2ccc(O)cc2)oc2ccccc12	-137.7*
CCc1ccc(-c2cn3c(n2)SCC3)cc1	-99.0*
SMILES	aSyn UTR act
COc1ccc(/C=C2\CCC/C(=C\C=N\N(C)C)C2=O)cc1	-427.3*
Cc1sc(=NC(=O)c2ccco2)n(C)c1-c1ccc(F)cc1	-113.1*
Cc1ccnc(NC(=O)C2CC(=O)N(Cc3ccccc3)C2)c1 (stereo not given)	-111.7*
Cc1ccsc1C(=O)N/N=C/C=C/c1ccccc1[N+](=O)[O-]	-138.3*
CC(=O)NC(c1ccccc1)c1nc2ccccc2[nH]1 (stereo not given)	-64.5*
Cc1cc2nc(-c3cccc(NC(=O)c4ccc(Br)o4)c3)oc2cc1C	-77.1*
O=C(Nc1ccc2c(c1)OCCO2)NC1(C(F)(F)F)Oc2ccccc2O1	62.5
CCn1c(Cn2nnc(-c3ccccc3)n2)nnc1SCC(=O)Nc1ccc(C(C)=O)cc1	-91.7*
Nc1[nH]n(-c2ccccc2)c(=O)c1N=Nc1ccccc1	-138.2*
CN(C)S(=O)(=O)Oc1cccc(C(=O)Nc2ccc(Cl)cc2)c1	-129.3*
Cc1nc(N)sc1N=Nc1ccc(Br)cc1	-253.9*
Cc1ccc2nc(-c3ccc(NC(=S)NCCC(C)C)cc3)sc2c1	-192.4*
CC1CCCC/C1=N\NC(=S)Nc1ccccc1 (stereo not given)	-131.5*
S=C(Nc1ccc2nsnc2c1)N1CCCC1	-133.0*
COc1ccc(-c2csc(N3CCOCC3)n2)cc1OC	-79.7*
O=C(Nc1ccc2sccc2c1)c1ccc(Cl)s1	-198.1*
CCc1ccc(-c2ccc(SCc3ccccn3)nn2)cc1	-143.0*

Bioassay records (PubChem)
